A selection: hits, their analogues and other compounds. The true share with any hit is near 7.4%.
ELG1 genotox: induces genotoxicity in HEK293T cells with luciferase-tagged ELG1 | HEK293T ELG1-luciferase reporter, luminescence, 16 h | 330,000 compounds, 1.3% hits | Potency, µM (titrated, usually from 46 µM), without a hit: top-dose activity change, positive = activation, most hits filed as activators | AID 504466; note: % of control where 0% means no effect; nearly all actives have a fitted effect of over 60% in size
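ELG1-luciferase HEK293T cells, 2,000/well; compound pinned in; 16 hr, 37 °C, 5% CO2; ONE-Glo, 30 min RT; luminescence on CCD imager.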
SMN2 splice enh: SMN2 splice variant enhancement | AID 1458 | Potency, µM (highest dose often 46.1 µM), without a hit: at the top dose activity change, positive = activation, most hits filed as activators | 210,000 compounds, 2.8% hits | HEK293 SMN2-luciferase splicing reporter, luminescence, 30-36 h; note: % of control where 0% means no effect; nearly all actives have a fitted effect of over 55% in size
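qHTS luciferase splicing reporter: luminescence rises when SMN2 exon 7 is included in transfected HEK293 cells. Compound exposure lasted 30-36 h at 37C, with 4.5 mM final sodium butyrate as control, followed by a ONE-Glo read.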
NPC1 prom act: NPC1 promoter activation | Huh7 NPC1 promoter luciferase reporter, 24 h | Potency, µM (titrated, usually from 9.22 µM), for the others: at the top dose activation, usual class: activators | 320,000 compounds, 2.4% hits | AID 485313; note: % of control where 0% means no effect; nearly all actives have a fitted effect of over 60% in size
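Luminescence read-out of NPC1 promoter-driven luciferase in stably transfected Huh7 cells; compounds delivered in DMSO and left 24 h at 37C, 5% CO2, qHTS titration format.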
Rab9 prom act: activators of Rab9 promoter; Potency, µM (doses to about 9.22 µM), without a hit: top-dose activation, negative = inhibition, most hits filed as activators; Huh7 Rab9 promoter-luciferase reporter, luminescence, 24 h; 320,000 compounds, 2.8% hits; note: % of control where 0% means no effect; nearly all actives have a fitted effect of over 60% in size
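Measured in stably transfected Huh7 cells bearing a Rab9 promoter–luciferase construct: 24 h compound treatment at 37 °C, followed by luminescence detection.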
FLuc modulator: inhibits or activates purified firefly luciferase, miR-21 counter-screen | P08659 | purified FLuc, Km substrates, luminescence inhibition | AID 588342 | Potency, µM (series often up to 57.5 µM), without a hit: at the top dose activity change, negative = inhibition, usual class: inhibitors | 360,000 compounds, 6.9% hits;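 note: plate controls were vehicle for no effect and reference inhibitor for full effect; nearly all actives have a fitted effect of over 55% in size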
Target sequence (P08659 whole entry, looked up): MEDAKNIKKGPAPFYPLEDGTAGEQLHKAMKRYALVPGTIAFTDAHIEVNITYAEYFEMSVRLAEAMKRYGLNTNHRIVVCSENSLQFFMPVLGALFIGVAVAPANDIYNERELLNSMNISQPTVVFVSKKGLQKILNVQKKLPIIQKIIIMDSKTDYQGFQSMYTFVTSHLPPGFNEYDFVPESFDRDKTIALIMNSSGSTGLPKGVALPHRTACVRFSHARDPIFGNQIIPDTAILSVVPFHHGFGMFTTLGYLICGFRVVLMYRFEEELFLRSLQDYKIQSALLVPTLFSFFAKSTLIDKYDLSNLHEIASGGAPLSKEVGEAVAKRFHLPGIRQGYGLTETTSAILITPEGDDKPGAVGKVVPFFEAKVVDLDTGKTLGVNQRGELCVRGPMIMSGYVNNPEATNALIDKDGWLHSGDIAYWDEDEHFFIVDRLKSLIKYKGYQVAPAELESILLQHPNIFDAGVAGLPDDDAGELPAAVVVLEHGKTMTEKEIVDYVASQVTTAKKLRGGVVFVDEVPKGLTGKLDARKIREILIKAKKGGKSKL
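Purified P. pyralis luciferase, 10 nM final, with Km-level 10 uM D-luciferin and 10 uM ATP in 50 mM Tris acetate pH 7.5, 10 mM Mg acetate, 0.01% Tween-20, 0.05% BSA; 6-point qHTS titration about 60 µM downward; luminescence read.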
p53 reactivator: mutant p53 re-activation in reporter cells. H1299 p53-A138V BP100-luciferase reporter, luminescence, 24 h. Potency, µM (titrated, usually from 92.2 µM), for inactives: at the top dose activity change, positive = activation, usual class: activators. 320,000 compounds, 0.063% hits. AID 504706; note: % of control where 0% means no effect; nearly all actives have a fitted effect of over 45% in size
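H1299 (p53-null), stable ts p53-A138V + BP100-Luc; 1000 cells/well, Opti-MEM/10% FBS; cpd 4 pt, 1:5; 24 h, 37 deg C, 5% CO2; detection reagent 10 min RT; luminescence.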
Active calls of the source: *; [ ] = another dose, or the depositor's remark. Calls come from the whole dose curve; as a rule, active = well fitted curve in the direction sought with a large enough effect; inconclusive = small, poorly fitted or top-dose-only effect, or another doubt; inactive = no such curve, though single readings can be large; an effect the other way counts as inactive or inconclusive. Potency is the fitted concentration of half-maximal effect.

What do the screens show for `CCOc1ccc(NC(=O)c2sc3nc(C)nc(N4CCOCC4)c3c2C)cc1`?
ELG1 genotox: -24%; NPC1 prom act: -7%; Rab9 prom act: 1%; FLuc modulator: -13%; p53 reactivator: -9%

What do the screens show for `COC(=O)c1ccc(N2NC(=O)/C(=C/c3cc(OC)c(OC)c(OC)c3)C2=O)cc1`?
ELG1 genotox: 12%; NPC1 prom act: -1%; Rab9 prom act: -1%[1.84 µM]; FLuc modulator: 19µM*; p53 reactivator: -2%

Results for CCNC(=O)c1ccccc1-c1nc(-c2ccccc2Cl)no1 ?
ELG1 genotox: 3%; SMN2 splice enh: -14%; NPC1 prom act: 20%; Rab9 prom act: 7%; FLuc modulator: 19µM*; p53 reactivator: 0%

What do the screens show for `Cc1sc(NC(=O)c2ccco2)c(CN2CCN(c3ccccn3)CC2)c1C`?
ELG1 genotox: 4%; NPC1 prom act: 8%; Rab9 prom act: 10%; FLuc modulator: 6µM*; p53 reactivator: 10%

What do the screens show for `Cn1c(NC(=O)/C=C\c2ccccc2)cc(=O)n(C)c1=O`?
ELG1 genotox: inconclusive; NPC1 prom act: 30%; Rab9 prom act: 3.5µM*; FLuc modulator: inconclusive; p53 reactivator: 29%

How did O=C(Nc1ccc2nn(-c3ccccc3)nc2c1)c1cc2ccccc2o1 do in these assays?
SMN2 splice enh: -17%; FLuc modulator: 1%

How did O=C(O/N=C1/CCCc2occc21)c1ccc(F)cc1 do in these assays?
ELG1 genotox: -1%; SMN2 splice enh: 0%; NPC1 prom act: -5%; Rab9 prom act: 2%; FLuc modulator: 1.9µM*; p53 reactivator: 2%

Results for CCCn1cc(S(=O)(=O)c2ccc(OC)cc2)c(=O)c2cc(F)c(N3CCCCCC3)cc21 ?
FLuc modulator: 3%

Results for Cc1nn2cc(-c3cccc(Cl)c3)cnc2c1Cl ?
ELG1 genotox: 18%; SMN2 splice enh: 13µM*; NPC1 prom act: -12%; Rab9 prom act: inconclusive; FLuc modulator: -20%; p53 reactivator: 27%

What do the screens show for `Cc1nc2cc3ccccc3cc2c(=O)[nH]1`?
ELG1 genotox: inconclusive; SMN2 splice enh: inconclusive; NPC1 prom act: inconclusive; Rab9 prom act: inconclusive; FLuc modulator: 13µM*; p53 reactivator: inconclusive

What do the screens show for `Cc1ccc([N+](=O)[O-])cc1S(=O)(=O)Nc1ccc(C(=O)N2CCN(C(=O)c3ccco3)CC2)cc1`?
ELG1 genotox: 0%; NPC1 prom act: -2%; Rab9 prom act: 0%; p53 reactivator: 2%

How did CN(C)c1ccc(NC(=O)Nc2csc3ccccc23)cc1 do in these assays?
ELG1 genotox: inconclusive; NPC1 prom act: 30%; Rab9 prom act: inconclusive; FLuc modulator: 2.7µM*; p53 reactivator: 17%

What do the screens show for `CS(=O)(=O)N1CCC2(CCN(Cc3ccc(C#N)cc3)CC2)CC1`?
SMN2 splice enh: -23%

What do the screens show for `O=C(c1ccccc1-c1nc(-c2ccccc2Cl)no1)N1CCOCC1`?
ELG1 genotox: 2%; NPC1 prom act: 0%; Rab9 prom act: 1%; FLuc modulator: 3%; p53 reactivator: -4%

What do the screens show for `O=C1N=C(N2CCOCC2)S/C1=C\c1ccncc1`?
ELG1 genotox: -12%; NPC1 prom act: 1%; Rab9 prom act: -3%; FLuc modulator: -2%; p53 reactivator: -1%

What do the screens show for `O=C(N/N=C/C1CC=CCC1)c1ccc(Cl)cc1O` (centres undefined)?
ELG1 genotox: 2%; SMN2 splice enh: 26%; NPC1 prom act: 2%; Rab9 prom act: 3%; FLuc modulator: 19µM*; p53 reactivator: 32µM*

Results for COC(=O)[C@]1(C)CCC[C@]2(C)c3ccc(C(C)C)cc3C(=O)CC12 (some centres undefined) ?
SMN2 splice enh: -28%

Results for O=C(CN1CCCCCC1)Nc1ccccc1[N+](=O)[O-] ?
ELG1 genotox: -2%; NPC1 prom act: 2%; Rab9 prom act: 4%; FLuc modulator: 2%

Results for C=CC(N)CCC(=O)O (centres undefined) ?
SMN2 splice enh: -14%; NPC1 prom act: 4%[46.1 µM]; Rab9 prom act: 1%[46.1 µM]

Results for Cc1cc(C)n2nc(Nc3ccccc3)cc2n1 ?
ELG1 genotox: 29%; SMN2 splice enh: 25%; NPC1 prom act: 18%; Rab9 prom act: 23%; FLuc modulator: 17µM*; p53 reactivator: 20%

What do the screens show for `CC1=C(C(=O)OCc2ccccc2)C(c2ccc(Cl)cc2)NC(=O)N1CCCC(=O)O` (centres undefined)?
ELG1 genotox: -4%; NPC1 prom act: -2%; Rab9 prom act: 4%; FLuc modulator: 2%; p53 reactivator: 6%

How did COc1ccc(CNc2oc(-c3ccccc3)nc2C#N)cc1 do in these assays?
ELG1 genotox: inconclusive; SMN2 splice enh: 7%; NPC1 prom act: 10%; Rab9 prom act: 13%; FLuc modulator: inconclusive; p53 reactivator: inconclusive

How did COc1ccc(-c2nc(C#N)c(N3CCc4ccccc4C3)o2)cc1OC do in these assays?
ELG1 genotox: -1%; SMN2 splice enh: -18%; NPC1 prom act: -6%; Rab9 prom act: -8%; FLuc modulator: -14%; p53 reactivator: -7%

What do the screens show for `CCCOc1ccc(-c2nnn(CC(=O)N3CCC(C)CC3)n2)cc1`?
ELG1 genotox: 2%; SMN2 splice enh: -35%; NPC1 prom act: 1%; Rab9 prom act: 0%; FLuc modulator: 17µM*; p53 reactivator: 6%

Results for CCOc1cccc(Nc2nn(-c3ccc(OC(F)(F)F)cc3)nc2C(C)=O)c1 ?
SMN2 splice enh: 8%; FLuc modulator: 7%

How did Cc1oc(-c2cccc(Cl)c2)nc1CSCC(=O)NCc1ccccc1Cl do in these assays?
SMN2 splice enh: -6%; FLuc modulator: inconclusive

What do the screens show for `O=C1ON=C(c2ccccc2)/C1=C/c1ccc(O)c(O)c1`?
ELG1 genotox: inconclusive; NPC1 prom act: -7%; Rab9 prom act: -8%; FLuc modulator: inconclusive; p53 reactivator: 3%

What do the screens show for `COc1ccc(C2CC(=O)N(CC(=O)Nc3ccc(C(F)(F)F)cc3)c3ccccc3S2)cc1` (centres undefined)?
SMN2 splice enh: -13%; FLuc modulator: 11µM*

What do the screens show for `Cc1ccc(C(=O)NC2CCC(C)CC2)s1` (centres undefined)?
ELG1 genotox: inconclusive; NPC1 prom act: 0.89µM*; Rab9 prom act: 0.4µM*; FLuc modulator: inconclusive; p53 reactivator: inconclusive

What do the screens show for `CC(C)(C)C1CCc2sc(C(=O)NNC(=O)CCl)cc2C1` (centres undefined)?
ELG1 genotox: inconclusive; SMN2 splice enh: -18%; NPC1 prom act: -42%; Rab9 prom act: -45%; FLuc modulator: 4.8µM*; p53 reactivator: 29%

Results for Cc1cc2c(sc3ccccc32)c(C)n1 ?
ELG1 genotox: 2%; NPC1 prom act: -3%; Rab9 prom act: -2%; FLuc modulator: -20%; p53 reactivator: 0%
